Compound activity deposited in PubChem BioAssay by several laboratories.
A selection: hits, their analogues and other compounds. The true share with any hit is near 4.2%.
V-ATPase pH: yeast V-ATPase proton transport regulation by pHLuorin; S. cerevisiae, pHLuorin cytosolic pH fluorescence; response, % at 10 µM; 350,000 tested, 0.37% active; AID 504577; in the data active = response mostly above about 7.3%, no sharp cut-off; inactive = mostly below about 5.4%; also: actives read high
NLRP3 yeast inh: blocks the NALP3 inflammasome reconstituted in yeast; Yeast reconstituted NLRP3/ASC/caspase-1, beta-gal luminescence, 24 h; inhibition, % at 10 µM; 330,000 tested, 0.39% active; AID 2825;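 active = inhibition of 50% or more; inactive = inhibition below 50%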;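 also: plate controls were induced DMSO wells for no effect and uninduced yeast grown without galactose for full effect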
NALP1 inh: inhibitors of NALP1 inflammasome in yeast. S. cerevisiae NALP1/ASC/caspase-1 growth, X-gal OD620, 72 h. 280,000 tested, 0.61% active. inhibition, % at 10 µM; in the data active = inhibition mostly above about 24%, no sharp cut-off; inactive = mostly below about 32%
tim23-1 inh: tim23-1 yeast growth inhibition; inhibition, % at 20 µM; 330,000 tested, 1.3% active; AID 463212; S. cerevisiae tim23-1 growth, BacTiter-Glo luminescence, 24 h;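 active = growth inhibition of the mutant yeast at or above 50%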;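 also: temperature-sensitive mutant grown at 25 °C; plate controls were DMSO-treated mutant yeast for no effect and medium wells lacking yeast for full effect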
tim10-1 inh: inhibits growth of tim10-1 mutant yeast. S. cerevisiae tim10-1 ts strain growth, BacTiter-Glo, 24 h. inhibition, % at 20 µM. 330,000 tested, 2.2% active. AID 463190;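 active = inhibition of at least 40%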;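 also: mutant grown at 25 °C; 0% = DMSO wells with yeast and 100% = wells holding no yeast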
TIM10 inh: growth inhibitors of TIM10 yeast strain; 330,000 tested, 1.4% active; inhibition, % at 10 µM; S. cerevisiae TIM10 strain growth, BacTiter-Glo luminescence, 24 h;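 active = inhibition of 40% or more at the single tested concentration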;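 also: wild-type TIM10 isogenic control strain grown at permissive 25 °C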
tim10-1 confirm: confirmation of tim10-1 mutant yeast growth inhibitors. shares compounds with tim10-1 inh. S. cerevisiae tim10-1 ts strain growth, BacTiter-Glo, 24 h. inhibition, % at 20 µM. 7,400 tested, 56% active. AID 463213;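 active = inhibition of yeast growth at or above a set limit in either of two repeat tests at 20 µM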;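 also: tim10-1 mutant grown at permissive 25 °C to find synthetic lethal compounds; 0% = DMSO yeast wells and 100% = medium wells without yeast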
tim10 confirm: confirmation of TIM10 yeast growth inhibitors | shares compounds with TIM10 inh | S. cerevisiae tim10 strain growth, BacTiter-Glo luminescence, 24 h | inhibition, % at 10 µM | 4,600 tested, 63% active | AID 463215;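 active = inhibition of yeast growth at or above a set limit in either of two replicates at 10 µM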;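 also: this counterscreen used the strain with wild-type TIM10; 0% = yeast with DMSO and 100% = medium wells lacking yeast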
tim23-1 confirm: tim23-1 yeast growth inhibition, confirmed. shares compounds with tim23-1 inh. S. cerevisiae tim23-1 growth, BacTiter-Glo luminescence, 24 h. inhibition, % at 20 µM. 4,400 tested, 83% active;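 active = inhibition above about 39% in either of two replicate wells at 20 µM, limit read from the data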;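 also: temperature-sensitive tim23-1 mutant grown at 25 °C; 0% = DMSO wells with yeast and 100% = medium wells without yeast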
Numbers without * were called inactive; / = not tested or not shown.

SMILES	V-ATPase pH	NLRP3 yeast inh	NALP1 inh	tim23-1 inh	tim10-1 inh	TIM10 inh	tim10-1 confirm	tim10 confirm	tim23-1 confirm
COC(=O)c1c(NC(=O)COC(=O)CCNS(=O)(=O)c2ccccc2)sc(C)c1C	2	10	-3	27	24	15	/	/	/
O=C(NC(=S)Nc1ccc2c(c1)OCCO2)c1cccc(Br)c1	-1	20	14	51*	45*	45*	21	0	42*
COc1cc(/C=N/NC(=O)c2ccc(Cl)c(S(N)(=O)=O)c2)ccc1OCC(N)=O	-1	12	6	-4	10	2	/	/	/
N#C/C(=C\c1cc(Br)ccc1F)C(=O)NC1CC1	5	15	9	90*	77*	51*	60*	80*	91*
CNC(C)C#Cc1ccc2c(=O)c3cc(C)c(C)cc3oc2c1 (centres undefined)	-3	1	/	51*	42*	16	38*	/	59*
Cc1cc(N/N=C/c2ccc(Cl)cc2)nc(NCc2ccccc2)n1	-1	21	47	75*	48*	11	41*	/	36
COc1ccc(CN2C(=O)C(CC(=O)NC3CCCC3)CC(C(=O)N(C)C)=C2C)cc1 (centres undefined)	-2	/	/	/	/	/	/	/	/
CCc1ccc(Nc2n[n+](-c3ccccc3)c(-c3c(Cl)cccc3Cl)s2)cc1	-1	11	18	-2	10	-6	/	/	/
O=C(NC(=S)NCCCN1CCOCC1)c1cccc2ccccc12	-1	19	-15	3	-27	-24	/	/	/
COc1ccc(N2CCC(CNC(=O)Nc3ccc(OC)cc3OC)C2)cc1 (centres undefined)	1	4	-2	13	6	7	/	/	/
C=CC[C@@H]1C=C(C)C[C@H](C)C[C@H](OC)[C@H]2O[C@@](O)(C(=O)C(=O)N3CCCC[C@H]3C(=O)O[C@H](/C(C)=C/[C@@H]3CC[C@@H](O)[C@H](OC)C3)[C@H](C)[C@@H](O)CC1=O)[C@H](C)C[C@@H]2OC	/	42	/	68*	77*	73*	79*	74*	68*
COC(=O)[C@@H](c1ccccc1)N(C)S(=O)(=O)c1cccc(S(=O)(=O)N(C)[C@@H](C(=O)OC)c2ccccc2)c1	3	9	15	21	17	7	/	/	/
CC(/C=N/n1c(COc2ccccc2)n[nH]c1=S)=C\c1ccccc1	-1	32	-1	51*	43*	34	30	/	50*
c1ccc2c(CN3CCOCC3)c3ccccc3c(CN3CCOCC3)c2c1	6	8	-8	84*	53*	61*	52*	50*	24
Nc1ncnc2c1C1(CCCCC1)Cc1ccccc1-2	0	-7	27	50*	42*	29	30	/	27
CNC(=S)NCCc1cc2c(OC)ccc(OC)c2[nH]c1=O	2	-6	-15	11	21	20	/	/	/
COc1ccccc1C1CCN(c2ccc(CO)cc2[N+](=O)[O-])CC1	1	17	29	64*	64*	42*	61*	36*	73*
Cc1ccc(NC(=O)COc2ccccc2C=O)cc1Cl	4	49	-2	69*	43*	51*	26	51*	69*
O=C(N/N=C/c1cccnc1)c1cc(-c2ccc(Cl)cc2)nc2ccccc12	3	6	/	37	18	16	/	/	/
N#C/C(=C\c1ccc(F)c(F)c1)C(=O)NC1CCCCC1	1	3	60*	68*	52*	65*	65*	78*	59*
COc1ccc2c(c1)CC/C(=C/c1ccccn1)C2=O	/	25	20	58*	55*	56*	54*	60*	52*
Cc1cc2cc(C)c(NCCNC(=O)c3ccccc3Cl)nc2cc1C	0	16	18	33	42*	44*	30	26	/
O=C1c2cccc(O)c2C(=O)c2c(O)cc(CO)cc21	/	24	/	71*	54*	39	39*	/	84*
N#Cc1c([N+](=O)[O-])cc([N+](=O)[O-])cc1S(=O)(=O)Cc1ccccc1	-1	0	/	67*	62*	54*	61*	64*	87*
CCOC(=O)n1c(=O)n(Cc2cccc(C)c2)c2ccccc21	-1	14	-18	59*	51*	35	41*	/	53*
SMILES	V-ATPase pH	NLRP3 yeast inh	NALP1 inh	tim23-1 inh	tim10-1 inh	TIM10 inh	tim10-1 confirm	tim10 confirm	tim23-1 confirm
COc1cc(/C=C2\COC/C(=C\c3ccc(O)c(OC)c3)C2=O)ccc1O	-2	43	-8	69*	71*	67*	68*	61*	82*
Cc1nc2c(Br)cc(Br)cc2cc1O	-11	5	9	76*	71*	50*	61*	45*	83*
CCCCc1ccc(/C=C2\C(=O)c3ccccc3C(O)=C2C(=O)OCC)cc1	/	34	39	50*	64*	47*	55*	47*	59*
O=S(=O)(N/N=C1\CCCc2ccccc21)c1ccccc1	-1	8	/	31	16	18	/	/	/
COc1cccc(-n2nnnc2SCC(=O)Nc2nc3c(s2)CCCC3)c1	-1	11	-5	10	19	-4	/	/	/
COc1ccc(COC(=O)c2cccc(S(=O)(=O)N3CCN(C(C)=O)CC3)c2)cc1F	-2	9	/	6	3	6	/	/	/
C[C@@H]1CN([C@H](C)CO)C(=O)c2cc(NS(=O)(=O)c3cn(C)cn3)ccc2O[C@H]1CN(C)C(=O)Nc1ccccc1	3	1	/	16	12	3	/	/	/
COc1ccccc1CN(Cc1nc2ccccc2c(=O)[nH]1)C(=O)Nc1ccc(C)cc1	-2	31	16	59*	43*	55*	38*	40*	51*
COc1ccc(C(=O)Nc2ccc(NC(=O)C3CC3)nc2)cc1	-48	-2	10	18	-48	14	/	/	/
C=CCOc1ccc(/C(O)=C2\C(=O)C(=O)N(CCOC)C2c2cccnc2)cc1 (centres undefined)	1	7	/	2	-1	-9	/	/	/
Cc1cc(-c2n[nH]c(=S)n2/N=C/C(Cl)=C/c2ccccc2)n[nH]1	0	32	21	54*	51*	54*	47*	-8	48*
C#CCn1c2ccccc2c2nc3ccccc3nc21	1	4	7	-16	-15	2	/	/	/
COC1OC2COC(c3ccccc3)OC2C2OC(c3ccccc3)OC12 (centres undefined)	5	/	/	/	/	/	/	/	/
CCOC(=O)NC(=O)C(/C=N/c1sccc1C(=O)OC)=C(\C)O	0	14	10	1	9	6	/	/	/
CC(=O)Nc1nnc(-c2ccc3c(c2)CCCC3)o1	4	12	2	9	9	0	/	/	/
